# According to PubChem BioAssay AID686978 (National Center for Advancing Translational Sciences (NCATS), 2013):
# About 64,000 (15%) of roughly 420,000 compounds were called active. Not shown: some 27% with an inconclusive outcome. Not all results are given here. Unmarked numbers belong to inactive results. The call rests on the fitted dose curve; in most records, active means well fitted inhibition curve with a large enough effect; inconclusive means small, poorly fitted or top-dose-only effect; inactive means flat fitted curve, though single readings scatter.
# Assay: qHTS for Inhibitors of human tyrosyl-DNA phosphodiesterase 1 (TDP1): qHTS in cells in absence of CPT; further: nearly all actives have a fitted effect of over 55% in size
# Conditions: DT40 Tdp1-/- hTDP1 cells, no CPT, ATP luminescence, 48 h; activity change, negative = growth inhibition: at 46.2 µM (top of the series)
# Outline: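 Growth of hTDP1-complemented DT40 Tdp1-knockout cells is measured by ATP luminescence after at least 48 hr compound exposure at 37 °C, with DMSO substituting for the 20 nM CPT used in the parallel screen.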
# On the % scale 0 is the no-effect control and ±100 the full control effect; potency means the concentration at half of the fitted maximal effect.
SMILES,"activity change, negative = growth inhibition [%]",Potency
CCOC(=O)c1nc(C)n(-c2ccc(Cl)cc2Cl)n1,-12.1,–
N#Cc1ccccc1NC(=O)c1cccc(COc2ccc(Cl)cc2Cl)c1,–,inactive
O=C(NCCC1CCCCN1S(=O)(=O)c1ccc(Cl)cc1)C(=O)NCc1ccco1 (stereo not drawn),–,14.6 µM (active)
CCCCC(=O)Nc1ccc(C(=O)NCCCn2ccnc2)cc1,13.2,–
O=C(CSc1nc(Nc2ccccc2)nc(N2CCOCC2)n1)Nc1cc(Cl)ccc1O,–,29.1 µM (active)
Cc1ccc2nc3c(cc(C(=O)NCCc4ccccc4)c(=N)n3CC3CCCO3)c(=O)n2c1 (stereo not drawn),–,20.6 µM (active)
CCN(CC)S(=O)(=O)c1cccc(C(=O)NCC(=O)OCC(=O)NCc2ccccc2)c1,-25.2,–
Cc1ccccc1NC(=O)Cc1nc(COC(=O)c2ccc(C(F)(F)F)cc2)cs1,-18.3,–
Cc1ccc(S(=O)(=O)/N=C(\N)c2ccc(F)cc2)cc1,7.02,–
Cc1nc(C)c2c(c1C(F)(F)F)-c1ccccc1C2(F)F,-11.9,–
Cc1cn(COC/C=C/c2ccccc2)c(=O)[nH]c1=O,-2.88,–
CC(NC(=O)COC(=O)CCC(=O)c1ccc(Cl)cc1)c1ccccc1 (stereo not drawn),-27,–
COC(=O)N(C)C[C@@H]1OCc2cnnn2CCCC(=O)N([C@@H](C)CO)C[C@@H]1C,-12.9,–
Cc1[nH]c2ccccc2c1/C=N/NC(=O)CNC(=O)c1ccc2c(c1)OCO2,-24.4,–
O=C(O)C(c1cccs1)C1(O)CCCCC1 (stereo not drawn),-1.75,–
COc1ccc(C2=NS(=O)(=O)N(C)C(C(=O)NC(C)c3ccccc3)=C2)cc1 (stereo not drawn),-30.1,–
CCN(C[C@H]1N[C@@](CC)(C(=O)OC)[C@H]2C(=O)N(Cc3ccccc3)C(=O)[C@@H]12)S(=O)(=O)c1ccc(C(F)(F)F)cc1,–,18.4 µM (active)
COc1ccc(Br)cc1/C=N/NC(=O)c1cccc(S(=O)(=O)N2CCOCC2)c1,-49.8,–
CNC(=O)c1ccsc1NC(=O)c1ccc(S(=O)(=O)N2CCOCC2)cc1,–,23.1 µM (active)
Cc1ccc(S(=O)(=O)N[C@@H](Cc2ccccc2)C(=O)N2CCC(C(=O)N[C@H](C(=O)O)C(C)O)CC2)cc1 (stereo partly drawn),10.3,–
Cc1ccccc1-n1cc(CNC(=O)CC2C(=O)NCCN2C/C=C/c2ccccc2)cn1 (stereo not drawn),0.773,–
O=C(CN1C(=O)NC2(CCCCCCC2)C1=O)NCc1ccc(F)cc1,-0.899,–
CC(=O)N(CN1C(=O)C2CC=CCC2C1=O)c1cccc(Cl)c1 (stereo not drawn),-26.5,–
Cc1nc(SCC(=O)N2CCN(c3ccccc3)CC2)[nH]c(=O)c1C,-8.2,–
CCOc1ccc(-c2nnn(CC(=O)N3CCN(c4ccc(F)cc4)CC3)n2)cc1OCC,-10.8,–

SMILES,"activity change, negative = growth inhibition [%]",Potency
CCOC(=O)CSc1nnc(CNC(=O)c2ccco2)n1-c1ccc(F)cc1,6.97,–
CC(C)COc1ccc(C(=O)NNC(=O)CCC(=O)c2cccs2)cc1,-12,–
O=C1OC(Oc2ccc(Br)cc2)(c2ccccc2)c2ccccc21 (stereo not drawn),-16.8,–
O=C1CCC[C@@H]2CC(N3CCCCC3)C[C@@H]3CCN1[C@H]23 (stereo partly drawn),-9.79,–
Nc1ncnc2c1ncn2C1CC(O)C(CO)O1 (stereo not drawn),–,4.61 µM (active)
O=S1(=O)CCO[C@H]2Cc3ccccc3[C@H]2N1Cc1ccccc1,-21.9,–
Cc1cc(C)cc(NS(=O)(=O)c2ccc(Oc3ncc(C(F)(F)F)cc3Cl)cc2)c1,–,13 µM (active)
CCN(C(=O)COC(=O)c1cc(S(=O)(=O)N2CCc3ccccc32)ccc1OC)C1CCS(=O)(=O)C1 (stereo not drawn),0.801,–
O=C(Nn1c(-c2ccc(Cl)cc2)nc2ccccc2c1=O)c1cccnc1Cl,2.46,–
Cc1cc(C(=O)N/N=C/c2ccc(O)c([N+](=O)[O-])c2)c(C)n1-c1ccc(F)cc1,-14.9,–
O=C(CN1CCSCC1)N/N=C/c1ccc(F)cc1F,-6.91,–
COc1ccc(Cn2c(-c3ccc(Cl)cc3)c[n+]3ccccc23)cc1,–,1.16 µM (active)
CCC(=O)Oc1cccc(C(=O)Nc2ccc(-c3nnc(-c4ccco4)o3)cc2)c1,–,5.8 µM (active)
CC/C(C)=N/Nc1nc2sc3c(c2c(=O)[nH]1)CC(C)(C)OC3,-26.6,–
Cc1c(CCO)c(=O)n(-c2ccccc2)n1S(=O)(=O)c1ccc(F)cc1,-27.5,–
O=C(NC1CCCC1)C(c1ccc(N2CCOCC2)cc1)N(C(=O)c1ccco1)c1ccccc1F (stereo not drawn),-27.7,–
CCOC(=O)/C=C/C(=O)OCC(=O)NC(c1ccccc1)c1ccccc1,–,8.2 µM (active)
CCC(Oc1ccccc1)C(=O)NCc1cccnc1 (stereo not drawn),-9.49,–
C=CCn1c(SCC(=O)CC(=O)OCC)nc2cc(C(=O)N3CCC(C(N)=O)CC3)ccc2c1=O,-17.2,–
NC(=NC(=O)c1ccccc1)N1CCOCC1,-7.81,–
O=C(CCCn1c(=O)oc2ccccc21)Nc1cccnc1,-2.31,–
COCCn1c(SCC(=O)Nc2ccccc2F)nc2c(c1=O)SCC2,-2.31,–
Cc1ccc2nc(N3CCN(C(=O)c4ccco4)CC3)sc2c1,-28.4,–
COc1ccc(C2CC(c3ccc(C)cc3)Nc3nc(N)nn32)cc1 (stereo not drawn),-6.23,–
COc1cc(-c2nc(S(=O)(=O)c3ccc(Cl)cc3)c(N(C)C)o2)cc(OC)c1OC,-18.5,–

SMILES,"activity change, negative = growth inhibition [%]",Potency
CC1CCN(C(=O)c2cccc(S(=O)(=O)N3CCCc4ccccc43)c2)CC1,–,11.6 µM (active)
O=C(NCc1ccco1)c1cccc(-c2ccc3nncn3c2)c1,-12.4,–
O=C(/C=C/c1ccccc1[N+](=O)[O-])OCC(=O)N1CCCC1,18.5,–
CCO[C@H]1OC(C(=O)N2CCCCCCC2)=C[C@@H](c2ccc(C(F)(F)F)cc2)[C@@H]1CCCO,–,20.6 µM (active)
COc1ccc(NC(=O)CSc2nc(SC)ns2)c(OC)c1,-27.9,–
CC1(C(=O)NCc2ccccc2)CSCC(=O)N1CCCN1CCOCC1 (stereo not drawn),21.3,–
CN1C(=O)C(CC(N)=O)N(NC(=O)c2ccc(Cl)cc2)C1=S (stereo not drawn),-2.93,–
O=C(CSc1nc(-c2cccc(F)c2)[nH]c1-c1ccccc1)Nc1ccc2c(c1)OCO2,–,10.3 µM (active)
Cc1cc(Cl)c(S(=O)(=O)N(C)C)cc1OCC(N)=O,–,inactive
Cc1cccn2c(CN(C)C3CCCc4ccccc43)c(C(=O)N3CCOCC3)nc12 (stereo not drawn),–,18.4 µM (active)
COc1ccc(-n2c(O)c(C=NCC(c3ccco3)N3CCCC3)c3ccccc3c2=O)cc1OC (stereo not drawn),-12.9,–
COc1ccc(C2c3c(oc4ccccc4c3=O)C(=O)N2Cc2ccc3c(c2)OCO3)cc1 (stereo not drawn),-15.1,–
C[C@H]1CN([C@@H](C)CO)C(=O)CCCn2nncc2CO[C@@H]1CN(C)Cc1ccc(Oc2ccccc2)cc1,–,18.4 µM (active)
COc1cccc(-n2c(SCC(=O)NC3CCS(=O)(=O)C3)nc3ccccc3c2=O)c1 (stereo not drawn),-17.4,–
COc1ccc(NC(=O)NCc2ccc3c(c2)OCO3)c(OC)c1,2.84,–
Cc1cc(OC(C)C(=O)Nc2ccc(S(=O)(=O)Nc3onc(C)c3C)cc2)cc(C)c1Cl (stereo not drawn),5.09,–
CCN(CC)CCCNC(=O)CCn1nc(-c2ccc(Cl)cc2)ccc1=O,-12.9,–
COc1ccc(C(C(=O)NC2CCCC2)N(CCCO)C(=O)Cn2nnc(-c3ccc(C)o3)n2)cc1 (stereo not drawn),-13,–
CCOC(=O)CCCN1CC(O)=C(c2nc3ccccc3s2)C1=N,-22.8,–
CCOc1cc(C2C(C(=O)Nc3ccc(OC)cc3)=C(C)Nc3nc(SC)nn32)ccc1O (stereo not drawn),-2.38,–
O=S(=O)(c1ccc(F)cc1)N1CCN(Cc2ccccc2C(F)(F)F)CC1,-14.4,–
O=C(/C=C/c1ccc(F)cc1)NCCNC(=O)/C=C/c1ccc(F)cc1,4.93,–
Cc1ccc(N2C(=O)C3CC3C2=O)cc1 (stereo not drawn),11,–
